# Laboratory results as given in ChEMBL document CHEMBL3988442, “University of Dundee, Small-Polar-MMV Screening Library” (2021).
# For some of these results: Measured potencies and affinities stand elsewhere.
# Experiments:
# Set-up in all cases: scale not given: direction of the effect not stated beside the values
# [1] = target: Protein translocase subunit SecA (Escherichia coli (strain K12)) (UniProt P10408); assay: Assay to Identify E. coli SecA ATPase Inhibitors; assay type: functional; conditions: 30 µM
# [2] = target: T1, Ubiquitin-activating enzyme e1, putative (Leishmania donovani (strain BPK282A1)) (UniProt E9BSI1); assay: Leishmania donovani Ubiquitin Activating Enzyme (LdE1); assay type: functional; conditions: 30 µM
# T1 sequence (whole entry): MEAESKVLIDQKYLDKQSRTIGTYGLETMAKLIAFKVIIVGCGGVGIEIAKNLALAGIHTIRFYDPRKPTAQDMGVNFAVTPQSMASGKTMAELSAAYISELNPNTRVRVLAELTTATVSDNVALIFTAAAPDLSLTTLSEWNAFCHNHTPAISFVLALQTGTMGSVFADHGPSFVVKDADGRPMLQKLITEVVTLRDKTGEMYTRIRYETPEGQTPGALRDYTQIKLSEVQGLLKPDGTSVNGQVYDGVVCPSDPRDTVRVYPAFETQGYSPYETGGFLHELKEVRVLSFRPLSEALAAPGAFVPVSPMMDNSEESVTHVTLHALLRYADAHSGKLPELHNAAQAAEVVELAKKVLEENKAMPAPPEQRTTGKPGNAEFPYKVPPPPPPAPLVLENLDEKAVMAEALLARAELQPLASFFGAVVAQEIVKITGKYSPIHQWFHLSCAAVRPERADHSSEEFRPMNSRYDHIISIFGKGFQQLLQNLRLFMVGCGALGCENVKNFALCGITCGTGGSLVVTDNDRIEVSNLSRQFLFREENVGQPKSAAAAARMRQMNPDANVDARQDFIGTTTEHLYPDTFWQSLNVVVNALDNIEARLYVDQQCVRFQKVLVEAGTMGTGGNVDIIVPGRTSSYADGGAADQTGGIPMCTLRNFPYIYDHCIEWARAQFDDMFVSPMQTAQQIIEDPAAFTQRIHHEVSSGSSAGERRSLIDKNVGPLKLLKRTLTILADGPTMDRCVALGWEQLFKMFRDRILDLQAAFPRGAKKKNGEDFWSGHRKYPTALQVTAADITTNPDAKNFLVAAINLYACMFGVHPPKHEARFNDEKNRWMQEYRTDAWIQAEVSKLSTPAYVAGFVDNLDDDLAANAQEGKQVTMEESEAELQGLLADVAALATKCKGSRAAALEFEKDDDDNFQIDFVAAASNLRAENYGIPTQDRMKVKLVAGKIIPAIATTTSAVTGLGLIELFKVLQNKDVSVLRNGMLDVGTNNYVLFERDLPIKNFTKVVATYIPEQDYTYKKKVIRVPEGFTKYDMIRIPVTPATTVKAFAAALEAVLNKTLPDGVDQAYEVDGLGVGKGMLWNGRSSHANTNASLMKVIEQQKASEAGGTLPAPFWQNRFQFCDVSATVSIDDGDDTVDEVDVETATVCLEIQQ
# [3] = target: AMP-activated protein kinase, AMPK (Homo sapiens) (UniProt P54646+O43741+P54619+Q9UGJ0+Q9Y478+Q13131+Q9UGI9); assay: AMP-dependent Kinase enzyme assay. An in vitro enzyme assay that detects ADP turnover that is directly proportional to AMPK activity. This uses naive AMPK that is activated during the assay with MK-8722; assay type: functional; conditions: 30 µM
# [4] = target: Sialic acid-binding Ig-like lectin 9 (Homo sapiens) (UniProt Q9Y336); assay: Hs-Siglec9 ALPHAscreen SOP 20170721; conditions: 10 µM
# Trypanosoma cruzi = assay: Trypanosoma cruzi phosphomannomutase and mannose-1-phosphate guanylyltransferase assay; assay type: functional; conditions: 10 µM
# [5] = target: T2, Arginase-2, mitochondrial (Homo sapiens) (UniProt P78540); assay: in vitro enzyme assay to detect the production of urea directly proportional to the activity of Arginase II; assay type: functional; conditions: 33.3 µM; note: in the data most compounds retested in dose-response had high values
# T2 sequence (whole entry): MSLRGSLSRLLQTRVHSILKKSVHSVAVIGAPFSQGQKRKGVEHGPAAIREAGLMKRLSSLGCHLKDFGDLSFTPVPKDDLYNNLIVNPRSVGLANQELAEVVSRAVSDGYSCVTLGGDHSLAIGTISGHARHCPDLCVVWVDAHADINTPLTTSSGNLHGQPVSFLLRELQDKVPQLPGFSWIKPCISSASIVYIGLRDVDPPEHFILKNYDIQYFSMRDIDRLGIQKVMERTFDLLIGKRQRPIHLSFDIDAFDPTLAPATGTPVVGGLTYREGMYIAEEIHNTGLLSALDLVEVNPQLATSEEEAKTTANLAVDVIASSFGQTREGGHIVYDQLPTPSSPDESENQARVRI
# [6] = target: T3, Proteasome subunit beta (Trypanosoma cruzi) (UniProt O96673); assay: Trypanosoma cruzi proteasome chymotrypsin-like activity (TcProtChymo) assay.; note: in the data most compounds retested in dose-response had high values; assay type: functional; conditions: 9.37 µM
# T3 sequence (whole entry): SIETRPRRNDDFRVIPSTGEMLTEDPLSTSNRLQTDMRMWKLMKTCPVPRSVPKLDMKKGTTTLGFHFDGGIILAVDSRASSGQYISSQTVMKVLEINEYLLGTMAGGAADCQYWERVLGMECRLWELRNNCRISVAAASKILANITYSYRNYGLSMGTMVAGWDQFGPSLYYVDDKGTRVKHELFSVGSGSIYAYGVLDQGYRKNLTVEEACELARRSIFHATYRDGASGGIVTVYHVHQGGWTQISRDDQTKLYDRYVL
# Homo sapiens = organism: Homo sapiens; assay: To identify inhibition of the IFN signalling (Jak-Stat) pathway via expression of an eGFP reporter gene under the control of an IFN-stimulated response element (ISRE) containing MxA promoter.; assay type: functional; conditions: 30 µM
# [7] = target: T4, Tyrosyl-tRNA synthetase, putative (Trypanosoma cruzi (strain CL Brener)) (UniProt Q4DSP6); assay: Trypanosoma cruzi tyrosyl tRNA synthetase (TcYRS) _High Tyrosine SOP; assay type: functional; conditions: 30 µM; note: in the data most compounds retested in dose-response had high values
# T4 sequence (whole entry): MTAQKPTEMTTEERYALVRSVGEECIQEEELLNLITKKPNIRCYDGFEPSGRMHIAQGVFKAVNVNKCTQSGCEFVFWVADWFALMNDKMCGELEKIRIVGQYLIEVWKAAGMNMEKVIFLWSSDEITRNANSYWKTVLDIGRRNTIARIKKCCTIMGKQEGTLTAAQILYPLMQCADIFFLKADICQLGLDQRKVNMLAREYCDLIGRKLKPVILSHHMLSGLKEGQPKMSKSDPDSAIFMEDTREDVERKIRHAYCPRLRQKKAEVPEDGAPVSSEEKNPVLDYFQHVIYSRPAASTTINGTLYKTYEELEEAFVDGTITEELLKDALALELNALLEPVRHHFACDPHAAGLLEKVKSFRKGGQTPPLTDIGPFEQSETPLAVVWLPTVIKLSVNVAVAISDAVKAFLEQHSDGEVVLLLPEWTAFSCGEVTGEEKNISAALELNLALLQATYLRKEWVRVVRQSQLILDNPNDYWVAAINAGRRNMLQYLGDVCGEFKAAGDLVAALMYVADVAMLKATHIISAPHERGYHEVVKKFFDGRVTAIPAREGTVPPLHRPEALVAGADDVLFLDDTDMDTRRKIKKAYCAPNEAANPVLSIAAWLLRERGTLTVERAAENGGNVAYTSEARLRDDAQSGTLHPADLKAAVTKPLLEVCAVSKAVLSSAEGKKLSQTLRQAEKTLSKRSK
# [8] = target: T4, Tyrosyl-tRNA synthetase, putative (Trypanosoma cruzi (strain CL Brener)); assay: Trypanosoma cruzi tyrosyl tRNA synthetase (TcYRS) SOP; assay type: functional; conditions: 30 µM
# [9] = target: Chromo domain-containing protein 1 (Saccharomyces cerevisiae (strain ATCC 204508 / S288c) (Baker's yeast)) (UniProt P32657); assay: ScCHD-1 Enzyme Inhibition Assay; assay type: functional; conditions: 30 µM; note: in the data most compounds retested in dose-response had high values
# Sequence of Chromo domain-containing protein 1 (Saccharomyces cerevisiae (strain ATCC 204508 / S288c) (Baker's yeast)) (P32657 whole entry, the tested form may be a part): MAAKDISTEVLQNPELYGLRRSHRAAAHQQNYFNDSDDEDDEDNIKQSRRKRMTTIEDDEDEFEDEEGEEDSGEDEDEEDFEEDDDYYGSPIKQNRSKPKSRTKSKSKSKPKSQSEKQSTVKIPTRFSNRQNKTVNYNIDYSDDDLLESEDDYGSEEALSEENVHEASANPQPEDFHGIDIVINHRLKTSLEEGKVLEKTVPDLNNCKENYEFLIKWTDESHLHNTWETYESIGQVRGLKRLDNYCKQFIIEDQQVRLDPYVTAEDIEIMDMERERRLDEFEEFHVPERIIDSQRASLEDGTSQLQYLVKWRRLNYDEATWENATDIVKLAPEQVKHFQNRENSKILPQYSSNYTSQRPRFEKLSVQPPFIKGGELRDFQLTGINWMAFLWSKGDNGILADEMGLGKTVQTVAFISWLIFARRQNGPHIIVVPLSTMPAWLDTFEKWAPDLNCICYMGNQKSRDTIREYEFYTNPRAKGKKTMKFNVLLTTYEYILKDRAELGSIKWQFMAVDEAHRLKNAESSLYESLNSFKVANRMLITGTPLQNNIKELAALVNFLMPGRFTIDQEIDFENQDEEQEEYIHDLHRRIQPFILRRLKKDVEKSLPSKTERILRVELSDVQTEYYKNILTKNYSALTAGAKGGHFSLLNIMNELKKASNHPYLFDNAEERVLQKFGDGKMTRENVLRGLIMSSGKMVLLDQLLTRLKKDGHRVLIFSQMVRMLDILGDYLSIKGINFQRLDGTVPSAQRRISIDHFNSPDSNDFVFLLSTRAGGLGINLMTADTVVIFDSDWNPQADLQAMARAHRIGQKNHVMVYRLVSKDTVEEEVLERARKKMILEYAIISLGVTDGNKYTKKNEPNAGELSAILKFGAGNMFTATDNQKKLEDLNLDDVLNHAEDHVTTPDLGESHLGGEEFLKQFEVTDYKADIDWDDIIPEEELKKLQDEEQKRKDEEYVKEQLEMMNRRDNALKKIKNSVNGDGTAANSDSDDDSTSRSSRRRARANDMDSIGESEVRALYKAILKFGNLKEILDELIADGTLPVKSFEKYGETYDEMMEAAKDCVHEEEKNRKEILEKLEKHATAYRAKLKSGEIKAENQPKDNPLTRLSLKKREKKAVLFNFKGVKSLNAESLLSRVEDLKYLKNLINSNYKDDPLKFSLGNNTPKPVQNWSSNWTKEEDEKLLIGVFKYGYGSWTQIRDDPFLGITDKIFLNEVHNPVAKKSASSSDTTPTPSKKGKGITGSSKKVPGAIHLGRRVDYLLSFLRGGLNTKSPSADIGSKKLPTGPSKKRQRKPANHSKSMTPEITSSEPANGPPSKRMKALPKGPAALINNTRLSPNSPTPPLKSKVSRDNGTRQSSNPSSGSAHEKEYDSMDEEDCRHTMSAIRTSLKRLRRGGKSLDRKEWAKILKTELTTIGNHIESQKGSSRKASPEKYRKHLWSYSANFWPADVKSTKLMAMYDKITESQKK
# Sequence of Protein translocase subunit SecA (Escherichia coli (strain K12)) (P10408 whole entry): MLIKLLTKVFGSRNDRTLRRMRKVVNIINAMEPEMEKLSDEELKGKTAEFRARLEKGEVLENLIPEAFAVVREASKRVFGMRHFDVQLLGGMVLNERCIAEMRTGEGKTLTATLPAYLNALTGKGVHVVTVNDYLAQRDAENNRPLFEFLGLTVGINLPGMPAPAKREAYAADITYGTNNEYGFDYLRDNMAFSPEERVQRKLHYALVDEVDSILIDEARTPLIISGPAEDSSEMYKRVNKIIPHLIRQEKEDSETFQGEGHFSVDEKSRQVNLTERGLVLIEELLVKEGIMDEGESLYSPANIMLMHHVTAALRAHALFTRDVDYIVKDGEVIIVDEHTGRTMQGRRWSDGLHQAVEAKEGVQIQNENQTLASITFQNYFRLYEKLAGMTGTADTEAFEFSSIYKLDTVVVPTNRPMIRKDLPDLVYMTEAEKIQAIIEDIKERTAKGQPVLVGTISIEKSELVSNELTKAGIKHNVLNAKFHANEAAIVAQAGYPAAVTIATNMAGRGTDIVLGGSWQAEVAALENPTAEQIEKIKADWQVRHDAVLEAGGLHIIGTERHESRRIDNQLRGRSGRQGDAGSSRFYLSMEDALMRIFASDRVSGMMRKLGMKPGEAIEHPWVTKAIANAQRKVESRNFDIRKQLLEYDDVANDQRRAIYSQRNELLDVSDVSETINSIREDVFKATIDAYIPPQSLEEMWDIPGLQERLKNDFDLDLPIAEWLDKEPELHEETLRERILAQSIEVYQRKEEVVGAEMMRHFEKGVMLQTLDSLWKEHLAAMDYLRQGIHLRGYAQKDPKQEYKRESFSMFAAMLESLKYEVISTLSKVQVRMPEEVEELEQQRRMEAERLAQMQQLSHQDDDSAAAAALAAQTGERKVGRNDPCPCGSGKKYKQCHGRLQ
# Sequence of Sialic acid-binding Ig-like lectin 9 (Homo sapiens) (Q9Y336 whole entry): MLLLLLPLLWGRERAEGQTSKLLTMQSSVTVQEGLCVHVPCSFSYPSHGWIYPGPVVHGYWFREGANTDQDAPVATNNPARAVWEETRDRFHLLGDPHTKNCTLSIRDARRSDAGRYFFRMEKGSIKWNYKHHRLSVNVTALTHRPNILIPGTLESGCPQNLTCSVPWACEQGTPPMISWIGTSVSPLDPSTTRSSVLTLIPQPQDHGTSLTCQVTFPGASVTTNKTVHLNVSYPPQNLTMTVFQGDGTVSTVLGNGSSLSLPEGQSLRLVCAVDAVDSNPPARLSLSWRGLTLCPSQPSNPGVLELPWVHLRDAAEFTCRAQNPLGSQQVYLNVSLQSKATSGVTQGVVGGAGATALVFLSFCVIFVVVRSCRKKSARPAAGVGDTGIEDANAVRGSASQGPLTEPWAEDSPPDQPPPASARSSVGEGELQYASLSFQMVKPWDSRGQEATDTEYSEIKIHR
Structure (SMILES),Percent Effect [1] [%],Percent Effect [2] [%],Percent Effect [3] [%],Percent Effect [4] [%],Percent Effect (Trypanosoma cruzi) [%],Percent Effect [5] [%],Percent Effect [6] [%],Percent Effect (Homo sapiens) [%],Percent Effect [7] [%],Percent Effect [8] [%],Percent Effect [9] [%]
NC(=O)c1ccc2c(c1)nc1n2CCN(Cc2ccco2)C1,-3.62,21.1,5.96,1.24,3.02,-2.37,9.49,1.88,5.32,5.2,34.5
Cc1cnn(CCC(=O)N2C[C@H]3CC[C@@H]2CN(CC(=O)N(C)C)C3)c1,0.243,13.5,-6.36,7.46,7.34,1.91,17.6,5.29,5.82,17.1,-2.52
CSCC(CCO)NC(=O)Nc1cccc(Br)c1 (configuration not stated),-3.42,2.74,8.84,-3.56,-3.53,3.18,17.2,6.61,0,2.5,-2.08
COc1ncccc1NC(=O)N1CCC(CN2CCOCC2)CC1,2.03,2.67,-10.3,11.1,5.55,17.7,7.15,-13.1,2.73,6.17,0.459
Cc1ccc(CNCc2ccc(-n3nc(C)cc3C)nc2)cc1,-1.16,13.2,0.483,7.65,1.5,0.383,11.4,6.18,9.31,19.5,-9.49
N#CCCN(C(=O)CN1CCCC1c1ccsc1)c1ccccc1F (configuration not stated),-3.56,-18.9,-2.34,-0.732,-2.51,-8.69,-0.718,16.7,3.96,1.22,21.4
CC(=O)N1[C@H](Cn2cncn2)C[C@@H]2CN(c3ccc(C)nn3)CC[C@@H]21,-0.849,2.6,1.33,0.483,3.83,0,9.98,-9.62,-1.07,1.24,-3.45
CCOCC1CN(Cc2cccc(C#N)c2)Cc2nccn2C1 (configuration not stated),-3.99,-5.48,2.91,1.44,-2.38,-2,12.4,-1.58,4.17,3.7,-1.98
CCc1nnc(CN2CCN(C(=O)c3cc4ccccc4[nH]3)CC2)o1,-3,-2.6,2.79,2.32,8.91,-1.47,2.83,-20,1.91,2.35,-14.7
Cc1ccc(C2CSCCN2C(=O)C2=CCCC2)o1 (configuration not stated),-5.63,8.11,-2.27,26.9,0.684,1.24,2.83,-24,1.07,6.17,-2.84
Cc1nc(NC2CCCC2)cc(C2CCN2C(=O)c2cccnc2)n1 (configuration not stated),-4.83,23,7.33,1.33,4.54,-3.48,10.8,12.2,6.45,14.3,-16
CCn1cc2c(n1)CN(C(=O)c1ccncc1)CC2COCC1CC1 (configuration not stated),1.97,13.3,-0.804,23.2,-1.74,-23.5,20.9,-8.6,3.12,20,-6.15
CCc1ncc(CNC2CC(=O)N(CCc3cccc(Cl)c3)C2)cn1 (configuration not stated),-5.45,13.7,-3.73,5.67,7.54,-3.59,6.76,0.221,6.25,11.1,-2.3
Cc1nnc2n1CCN(CCC(=O)Nc1sccc1C#N)C2,-2.38,13.2,-4.92,7.34,0.84,-0.719,10.4,9.54,6.4,18.5,-2.88
CC(C)OCc1ncn2c1CN(Cc1cccs1)CCC2,-1.74,-2.7,-26.4,0.954,-2.25,-2.23,9.04,12.4,-2.16,2.56,-2.17
COc1ccccc1OCC(=O)NS(=O)(=O)c1ccccc1F,-3.52,13.5,-3.34,25.9,4.44,-0.952,11.9,6.7,2.65,9.76,-10.8
CCOCCOc1ccccc1C(=O)N1CCCC(c2ncc[nH]2)C1 (configuration not stated),-3.41,8.22,11.4,0.341,0.979,3.64,23.2,6.64,8.6,17.5,-11.5
